Source: PubChem BioAssay (Tox21)
Results filed as inconclusive are left out. Activity calls are given as the source filed them. Unless noted, calls come from the whole dose curve.

Columns and labels:
[1] = Nuclear factor erythroid 2-related factor 2/antioxidant responsive element (Nrf2/ARE) small molecule agonists: qHTS cell viability counter screen in human keratinocytes (AID 1919968; active = well fitted curve in the direction sought with a large enough effect in the repeat runs; an effect the other way counts as inactive or inconclusive; note: nearly all actives have a fitted effect of over 55% in size)
Outline: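 KeratinoSens cells (HaCaT keratinocytes stably carrying an ARE-luciferase reporter) were seeded at 1,500 cells/well and rested 5 h at 37 C/5% CO2. They were then exposed to compounds in DMSO for 23 h. Viability was read by CellTiter-Fluor fluorescence after 1 h.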

[2] = Nuclear factor erythroid 2-related factor 2/antioxidant responsive element (Nrf2/ARE) small molecule agonists: luciferase reporter gene qHTS assay in human keratinocytes (AID 1919969); note: nearly all actives have a fitted effect of over 35% in size
[3] = molecular target: KiSS-1 receptor (Homo sapiens) (UniProt Q969F8); assay: Human kisspeptin (KISS1R) small molecule agonists, calcium flux assay in KISS1R-HEK293 cells (AID 1920064; active = well fitted curve in the direction sought with a large enough effect in the repeat runs; an effect the other way counts as inactive or inconclusive)
Chain of KiSS-1 receptor (Homo sapiens) (Q969F8 whole entry, looked up): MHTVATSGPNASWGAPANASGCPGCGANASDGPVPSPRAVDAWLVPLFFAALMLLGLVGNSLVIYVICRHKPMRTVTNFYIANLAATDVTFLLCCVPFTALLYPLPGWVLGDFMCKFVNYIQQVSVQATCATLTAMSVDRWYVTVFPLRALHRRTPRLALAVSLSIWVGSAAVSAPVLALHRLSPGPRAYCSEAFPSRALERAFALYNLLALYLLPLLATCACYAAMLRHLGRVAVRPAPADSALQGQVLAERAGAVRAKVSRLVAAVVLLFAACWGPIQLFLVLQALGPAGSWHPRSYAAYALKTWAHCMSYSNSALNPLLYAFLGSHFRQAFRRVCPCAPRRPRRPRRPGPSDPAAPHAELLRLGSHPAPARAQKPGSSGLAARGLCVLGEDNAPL
Outline: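 HEK293 cells stably expressing human KISS1R were plated 18 h at 37 °C, loaded with calcium dye for 1 h at 37 °C, then given compound by pin tool. Fluorescence (Ex/Em 480/540) was read kinetically for 3 min.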

[4] = p53 small molecule agonists, cell-based qHTS assay with human liver microsomes (AID 1963577)
Outline: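 p53RE-bla reporter cells were pre-incubated 5 h at 37 C, then treated with compounds plus human liver microsomes (0.5 mg/mL final) and NADPH (0.5 mg/mL final) for 16 h at 37 C. Beta-lactamase activity was read by LiveBLAzer fluorescence after 2 h at room temperature.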

[5] = p53 small molecule agonists, cell-based qHTS assay with rat liver microsomes (AID 1963578)
Outline: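 p53RE-bla cells were exposed to compounds together with rat liver microsomes (0.5 mg/mL final) and NADPH (0.5 mg/mL final) for 16 h at 37 C, then read by LiveBLAzer beta-lactamase fluorescence after 2 h at room temperature.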

[6] = p53 small molecule agonists, cell-based qHTS assay with rat liver microsomes: qHTS cell viability counter screen (AID 1963580); note: nearly all actives have a fitted effect of over 45% in size
Outline: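 p53RE-bla HCT-116 cells were exposed 16 h at 37 C to compounds with rat liver microsomes (0.5 mg/mL) and NADPH (0.5 mg/mL). Viability was measured in the same wells as ATP content by CellTiter-Glo luminescence.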

[7] = molecular target: 5-hydroxytryptamine receptor 2A (Homo sapiens) (UniProt P28223); assay: 5-hydroxytryptamine receptor 2A (HTR2A) small molecule antagonists, cell-based qHTS assay (AID 1963586); note: nearly all actives have a fitted effect of over 45% in size
Chain of 5-hydroxytryptamine receptor 2A (Homo sapiens) (P28223 whole entry, looked up): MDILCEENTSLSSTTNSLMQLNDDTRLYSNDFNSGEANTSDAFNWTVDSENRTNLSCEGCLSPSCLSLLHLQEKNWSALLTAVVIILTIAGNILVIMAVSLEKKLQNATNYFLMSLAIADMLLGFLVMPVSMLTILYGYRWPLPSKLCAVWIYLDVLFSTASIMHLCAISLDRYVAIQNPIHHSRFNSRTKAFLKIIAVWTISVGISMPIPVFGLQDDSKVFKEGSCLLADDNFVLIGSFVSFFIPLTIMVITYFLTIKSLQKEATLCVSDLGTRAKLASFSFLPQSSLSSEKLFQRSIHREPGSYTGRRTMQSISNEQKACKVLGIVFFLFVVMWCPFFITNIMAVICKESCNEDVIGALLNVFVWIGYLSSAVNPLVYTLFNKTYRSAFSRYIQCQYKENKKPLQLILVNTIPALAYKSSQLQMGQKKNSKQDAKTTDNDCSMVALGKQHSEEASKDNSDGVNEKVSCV
Outline: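 Antagonist-mode intracellular calcium assay: DOI (4 nM) added after 5 min compound pre-incubation at room temperature to dye-loaded HTR2A-CHO cells. Fluorescence followed for 3 min, sampled every second.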

[8] = molecular target: 5-hydroxytryptamine receptor 2A (Homo sapiens) (UniProt P28223); assay: 5-hydroxytryptamine receptor 2A (HTR2A) small molecule agonists, cell-based qHTS assay (AID 1963587); note: nearly all actives have a fitted effect of over 30% in size
Outline: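 CHO cells stably expressing human HTR2A, plated 18 h, loaded with calcium dye 1 h at 37 C. Agonist mode: compounds added and intracellular calcium fluorescence recorded kinetically for 2 min at 1 sec intervals.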

[9] = molecular target: Muscarinic acetylcholine receptor M1 (Homo sapiens) (UniProt P11229); assay: Cholinergic receptor muscarinic 1 (CHRM1) small molecule antagonists, cell-based qHTS assay (AID 1963588); note: nearly all actives have a fitted effect of over 40% in size
Chain of Muscarinic acetylcholine receptor M1 (Homo sapiens) (P11229 whole entry, looked up): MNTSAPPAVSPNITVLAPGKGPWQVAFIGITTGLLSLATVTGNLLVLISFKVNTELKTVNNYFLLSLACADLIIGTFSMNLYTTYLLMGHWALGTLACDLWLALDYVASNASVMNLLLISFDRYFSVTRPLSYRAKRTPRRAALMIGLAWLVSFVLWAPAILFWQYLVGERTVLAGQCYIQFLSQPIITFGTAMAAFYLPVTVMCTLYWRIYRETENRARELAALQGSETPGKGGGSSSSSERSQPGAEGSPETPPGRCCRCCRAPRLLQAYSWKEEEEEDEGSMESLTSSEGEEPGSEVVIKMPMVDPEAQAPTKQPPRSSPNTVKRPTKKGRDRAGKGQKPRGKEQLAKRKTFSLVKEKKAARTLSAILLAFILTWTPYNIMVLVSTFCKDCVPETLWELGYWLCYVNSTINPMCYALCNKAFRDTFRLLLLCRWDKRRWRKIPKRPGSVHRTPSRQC
Outline: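 CHRM1-CHO calcium-flux assay, antagonist mode. Cells were seeded 18 h, dye-loaded 1 h at 37 C and given compound for 5 min at RT, then acetylcholine was added at 50nM. FDSS fluorescence was read 3 min; 15 concentrations, three runs.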

[10] = molecular target: Muscarinic acetylcholine receptor M1 (Homo sapiens) (UniProt P11229); assay: Cholinergic receptor muscarinic 1 (CHRM1) small molecule agonists, cell-based qHTS assay (AID 1963589); note: nearly all actives have a fitted effect of over 35% in size
Outline: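 CHO cells stably expressing human CHRM1, seeded 18 h at 37 C/5% CO2, dye-loaded 1 h at 37 C, then given compound in agonist mode; intracellular calcium fluorescence read kinetically at 1 s intervals. Fifteen concentrations, three independent runs.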

[11] = cAMP Responsive Elements (CRE) small molecule agonists, cell-based qHTS assay (AID 1963590)
Outline: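 CRE-bla HEK 293T cells in DMEM with 10% dialyzed FBS, NEAA, pyruvate and 25 mM HEPES were plated 18 h at 37 C/5% CO2, then exposed to compounds in DMSO for 3 h before LiveBLAzer B/G FRET substrate addition.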

[12] = cAMP Responsive Elements (CRE) small molecule antagonists, cell-based qHTS assay (AID 1963591; active = well fitted inhibition curve with a large enough effect in the signal ratio in the repeat runs, not every such curve was filed as active; the % refers to the signal ratio)
Outline: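 CRE-bla HEK293T cells were plated 18 h at 37 °C/5% CO2, pinned with compound in DMSO, then stimulated with NKH477 at 0.25 uM final for 3 h. LiveBLAzer B/G FRET substrate was added and plates incubated 2 h at room temperature.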

[13] = molecular target: Beta-2 adrenergic receptor (Homo sapiens) (UniProt P07550); assay: Adrenergic beta2 receptor (ADRB2) small molecule antagonists, cell-based qHTS assay (AID 1963592); note: series mostly up to about 92 µM; nearly all actives have a fitted effect of over 50% in size
Chain of Beta-2 adrenergic receptor (Homo sapiens) (P07550 whole entry, looked up): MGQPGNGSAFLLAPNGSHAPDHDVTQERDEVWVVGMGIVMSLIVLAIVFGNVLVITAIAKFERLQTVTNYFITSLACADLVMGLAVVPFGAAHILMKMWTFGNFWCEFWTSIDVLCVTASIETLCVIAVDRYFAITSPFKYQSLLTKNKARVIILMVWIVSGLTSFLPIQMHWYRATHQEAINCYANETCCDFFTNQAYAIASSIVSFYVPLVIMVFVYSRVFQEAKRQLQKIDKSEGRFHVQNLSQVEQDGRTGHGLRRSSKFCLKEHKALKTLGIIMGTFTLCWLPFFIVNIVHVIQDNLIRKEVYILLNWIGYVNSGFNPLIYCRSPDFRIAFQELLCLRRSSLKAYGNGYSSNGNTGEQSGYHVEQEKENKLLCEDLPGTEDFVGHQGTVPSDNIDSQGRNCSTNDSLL
Outline: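 Cells (CHO, stable ADRB2 overexpression) incubated 18-20hr at 37C; compounds added from DMSO; agonist mix (1nM isoproterenol, 100uM IBMX, 25uM Ro-20-1724) added; 0.5hr RT; d2-cAMP and anti-cAMP-cryptate added; 1hr RT; 665/615 nm read.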

[14] = molecular target: Beta-2 adrenergic receptor (Homo sapiens) (UniProt P07550); assay: Adrenergic beta2 receptor (ADRB2) small molecule agonists, cell-based qHTS assay (AID 1963593);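 note: CHO cells stably overexpressing human ADRB2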
Outline: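 CHO cells stably over-expressing ADRB2 were plated overnight at 37C, then dosed with compounds plus a stimulation mix containing 100uM IBMX and 25uM Ro-20-1724 for 0.5hr at room temperature. cAMP was measured by HTRF competition, 1hr.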

[15] = molecular target: D(2) dopamine receptor (Homo sapiens) (UniProt P14416); assay: Dopamine D2 receptor (DRD2) small molecule agonists, cell-based qHTS assay (AID 1963594); note: nearly all actives have a fitted effect of over 35% in size
Chain of D(2) dopamine receptor (Homo sapiens) (P14416 whole entry, looked up): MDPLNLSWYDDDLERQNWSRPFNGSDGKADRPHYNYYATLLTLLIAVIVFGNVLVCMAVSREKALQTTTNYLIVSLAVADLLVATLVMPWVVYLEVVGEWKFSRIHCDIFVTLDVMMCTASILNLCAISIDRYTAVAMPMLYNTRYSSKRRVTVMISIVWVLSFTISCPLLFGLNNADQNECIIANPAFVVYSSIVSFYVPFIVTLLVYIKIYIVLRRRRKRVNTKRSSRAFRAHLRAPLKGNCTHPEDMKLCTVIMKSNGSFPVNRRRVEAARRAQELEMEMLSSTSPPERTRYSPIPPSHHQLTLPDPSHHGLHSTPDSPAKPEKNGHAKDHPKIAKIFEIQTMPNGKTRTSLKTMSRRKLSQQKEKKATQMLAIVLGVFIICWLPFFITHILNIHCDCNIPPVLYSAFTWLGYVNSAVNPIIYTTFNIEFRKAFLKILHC
Outline: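 HEK293 cells stably expressing human DRD2, pre-treated with PDE inhibitor Ro20-1724 (0.1 mM final) and compound 10 min at room temperature, then stimulated with NKH477 (200nM […]) for 30 min. cAMP read by HTRF (665/620 nm).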

[16] = G protein-coupled receptor (GPCR) small molecule agonists, calcium flux assay: HEK293 wild type cell line counter screen (AID 1920065)
Outline: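 Cells were plated and cultured 18 h at 37 C/5% CO2, then loaded with calcium dye for 1 h at 37 C. Compounds in DMSO were pin-transferred in agonist mode, and fluorescence (Ex/Em 480/540) was read kinetically for 3 min at 1 s intervals.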

[17] = p53 small molecule agonists, cell-based qHTS assay with human liver microsomes: qHTS cell viability counter screen (AID 1963579); note: nearly all actives have a fitted effect of over 45% in size
Outline: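 p53RE-bla cells (4,000/well) were pre-incubated 5 h at 37 C, then given compounds in DMSO plus human liver microsomes (0.5 mg/mL final) and NADPH (0.5 mg/mL final) for 16 h at 37 C. Viability was read by CellTiter-Glo luminescence.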

[18] = p53 small molecule agonists, cell-based qHTS assay (AID 1963582; active = well fitted activation curve with a large enough effect in the signal ratio in the repeat runs, not every such curve was filed as active; the % refers to the signal ratio)
Outline: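 p53RE-bla beta-lactamase reporter cells rested 5 h at 37 C/5% CO2, then received compounds in DMSO by pin transfer and were incubated 16 h at 37 C. LiveBLAzer B/G FRET substrate was loaded for 2 h at room temperature before fluorescence reading.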

[19] = molecular target: D(2) dopamine receptor (Homo sapiens) (UniProt P14416); assay: Dopamine D2 receptor (DRD2) small molecule antagonists, cell-based qHTS assay (AID 1963595; active = well fitted inhibition curve with a large enough effect in the signal ratio in the repeat runs, with a control signal flat; the % refers to the signal ratio)
Outline: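 HEK293 cells stably expressing DRD2 were preincubated with 0.1 mM Ro20-1724, then with compound for 10 min at room temperature. Cells were stimulated with 200 nM NKH477 plus 12 nM quinpirole for 30 min, and cAMP was read by HTRF.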

[20] = p53 small molecule agonists, cell-based qHTS assay: qHTS cell viability counter screen (AID 1963581); note: nearly all actives have a fitted effect of over 45% in size
Outline: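 p53RE-bla HCT-116 cells were exposed to compounds for 16 h at 37 C; after the beta-lactamase FRET read in the same wells, CellTiter-Glo was added and luminescence (intracellular ATP) read after 30 min at room temperature.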

Measured: Potency

O=C(O)CCCCCCNC1c2ccccc2CCc2ccccc21
not listed: [16] | [17] | [18] | [19] | [20]
inactive: all other assays above

C=CC(=C)C
not listed: [3] | [4] | [14] | [20]
inactive: all other assays above

Oc1cccc(Cl)c1Cl
not listed: [2] | [12] | [13] | [14]
inactive: all other assays above

CN1CCC(O)(c2ccc(F)cc2)C(C(=O)c2ccc(F)cc2)C1 (configuration not stated)
not listed: [2] | [7] | [9]
inactive: all other assays above

CC(C)Br
not listed: [2] | [11] | [14]
inactive: all other assays above

CC[N+]1(C)CCCC(OC(=O)C(O)(c2ccccc2)c2ccccc2)C1 (configuration not stated)
not listed: [2] | [9] | [14] | [19]
inactive: all other assays above
